Rows were chosen to be rich in hits. Some 0.82% of all compounds tested hit in one or more screens of this group.
Y pestis TopoI – Y. pestis Topo-I inhibition via cleavage products. Y. pestis Topo-I cleavage product accumulation, plate reader. activity, % at 10 µM. 0.064% of 360,000 active. AID 504884; in the data active means activity above about 50%, passing the limit was not always enough
Mtb BioA inh – inhibitors of Mycobacterium tuberculosis BioA enzyme; AID 602481; inhibition, % at 9.99 µM; 0.096% of 360,000 active; purified M. tuberculosis BioA enzyme, plate reader; in the data active means inhibition above about 40%
RecA intein inh – inhibitors of M. tuberculosis RecA intein splicing; P9WHJ3; cell-free RecA intein splicing, fluorescence; inhibition, % (concentration not given with the values); 0.75% of 290,000 active; AID 2221; in the data active means inhibition above about 30%;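 further: 0% = vehicle wells and 100% = reference inhibitor control wells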
Mtb UGM inh – inhibitors of M. tuberculosis UDP-galactopyranose mutase | purified UGM, fluorescence polarization probe displacement | inhibition, % at 10 µM | 0.06% of 320,000 active; in the data active means inhibition above about 10%, passing the limit was not always enough
Rv3671c protease – inhibits the M. tuberculosis serine protease Rv3671c | inhibition, % at 5.96 µM | 0.048% of 320,000 active | P9WHR9; in the data active means inhibition above about 38%;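 further: extracellular domain of Rv3671c used as enzyme; 0% = enzyme with DMSO and 100% = no enzyme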
Target sequence (P9WHR9 whole entry, looked up, the tested form may be a part): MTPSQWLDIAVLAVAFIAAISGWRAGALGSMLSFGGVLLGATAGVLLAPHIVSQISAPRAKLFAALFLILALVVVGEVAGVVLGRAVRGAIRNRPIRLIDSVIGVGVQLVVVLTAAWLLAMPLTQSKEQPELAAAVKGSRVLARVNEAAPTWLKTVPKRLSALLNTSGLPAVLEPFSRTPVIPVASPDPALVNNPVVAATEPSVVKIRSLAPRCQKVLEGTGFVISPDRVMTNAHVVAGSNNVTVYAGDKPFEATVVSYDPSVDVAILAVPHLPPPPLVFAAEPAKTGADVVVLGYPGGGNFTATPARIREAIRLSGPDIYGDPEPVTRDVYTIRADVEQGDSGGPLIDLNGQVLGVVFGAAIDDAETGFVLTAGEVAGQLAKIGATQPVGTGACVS
FadD28 binding – blocks FadD28 binding to the bisubstrate probe | fluorescence polarization | inhibition, % at 12.5 µM | 0.22% of 360,000 active | AID 588549; in the data active means inhibition above about 8.5%, passing the limit was not always enough
Active calls of the source: *; . = no result given.

SMILES | Y pestis TopoI | Mtb BioA inh | RecA intein inh | Mtb UGM inh | Rv3671c protease | FadD28 binding
COc1cc(/C=C(\C#N)C(N)=O)ccc1OS(=O)(=O)c1ccc(C)cc1 | -0.2 | 0.9 | 11.2 | . | 0.9 | -3.6
O=C(OCC#CCSc1nnc(-c2ccc(Br)cc2)o1)c1cccs1 | -8.4 | . | 8.0 | 1.8 | -10.4 | -1.0
CC(C)NC(=O)N[C@@H]1C=C[C@H](CC(=O)N2CCCCC2)O[C@H]1CO | . | -0.9 | . | . | . | .
CNC[C@H]1OCCCC[C@H](C)Oc2ccc(NC(=O)NC(C)C)cc2C(=O)N([C@@H](C)CO)C[C@@H]1C | . | -0.2 | . | . | . | .
CN1c2ccc(-c3cccc(C#N)c3)cc2[C@H]2[C@H](CCN2S(=O)(=O)c2ccccc2F)[C@@H]1CO | . | 0.4 | . | . | . | .
O=C(O)C(c1ccccc1)N1C(=O)/C(=C\c2ccc(-c3ccccc3Cl)o2)SC1=S (centres undefined) | -0.6 | 3.8 | 17.8 | 0.8 | -7.8 | 11.2*
C[C@@H]1CN([C@@H](C)CO)C(=O)c2cc(NS(C)(=O)=O)ccc2O[C@@H](C)CCCCO[C@@H]1CN(C)Cc1ccc(C(F)(F)F)cc1 | . | 1.5 | . | . | . | .
COc1cccc(S(=O)(=O)N[C@@H]2CC[C@H](CC(=O)NC3CCC3)O[C@@H]2CO)c1 | . | 1.2 | . | . | . | .
CCCOc1ccc(/C(O)=C2/C(=O)C(=O)N(c3ccccn3)C2c2ccc(OC)cc2)cc1C (centres undefined) | 55.8* | 0.3 | 1.1 | 0.7 | 2.3 | -4.0
Cc1cccc(OCCN2CSC(=S)N(C)C2)c1 | 0.4 | . | 41.9* | 0.5 | -5.8 | -4.5
O=C(C[C@H]1CC[C@@H](NC(=O)C2CCC2)[C@H](CO)O1)NCc1ccccc1Cl | . | 1.5 | . | . | . | .
O=C(NCC[C@H]1CC[C@@H](NC(=O)C2CCC2)[C@@H](CO)O1)Nc1ccc(Cl)cc1 | . | 3.5 | . | . | . | .
CCOC(=O)Cn1cc(/C=N/NC(=O)CC#N)c2ccccc21 | -4.0 | 0.3 | 52.2* | -0.1 | 3.4 | -3.3
O=C(N/N=C/c1cccc(OC(=O)c2ccccc2Cl)c1)c1cccnc1 | 20.4 | 50.2* | 3.9 | 1.9 | -12.6 | -22.4
COc1ccccc1N1C(=O)C2C(C(=O)c3ccccc3)=NN(c3ccc(Br)cc3)C2C1=O (centres undefined) | 9.3 | -8.9 | -87.8 | 10.9* | -8.9 | -3.1
CCN(CC)C(=O)Cn1cc(C=C2C(=O)N(C)C(=O)N(C)C2=O)c2ccccc21 | -1.8 | -2.5 | 0.1 | -1.1 | 7.1 | 1.7
CCOc1cc(C(=S)N2CCOCC2)ccc1OS(=O)(=O)c1ccc(C)cc1 | -0.8 | 1.2 | 4.5 | 1.9 | -1.0 | -2.8
CCNC(=O)C[C@H]1CC[C@@H]2[C@@H](COc3ccc(NC(=O)c4ccccc4Cl)cc3C(=O)N2C)O1 | . | 0.5 | . | . | . | .
O=C(NN=C1C2CC3CC(C2)CC1C3)c1ccncc1 | 8.2 | -1.4 | -2.4 | 0.0 | 1.7 | 1.3
CC(C)c1cn(CC[C@@H]2CC[C@@H](NS(=O)(=O)Cc3ccccc3)[C@H](CO)O2)nn1 | . | 2.3 | . | . | . | .
N/C(Cc1cccc2ccccc12)=N\OC(=O)c1cccs1 | 4.6 | 0.9 | 33.0* | 2.8 | -6.8 | -4.1
O=C(O)c1ccc(N/N=C/c2ccc(-c3cc(Cl)ccc3Cl)o2)cc1 | -5.0 | -2.6 | -51.9 | -2.5 | 24.7 | 1.6
Cc1ccc(CNC(=O)c2ccc3c(=O)[nH]c4c(C(=O)NCC5CCCO5)sc(=S)n4c3c2)cc1 (centres undefined) | 5.3 | 2.3 | -10.5 | 0.0 | 17.8 | 60.1*
COc1cc2c(cc1OC)C1=NC(=O)CN1C(SCc1ccc(C)cc1)=N2 | 82.1* | . | 0.1 | -0.8 | -2.3 | -4.0
COc1ccccc1N1C(=O)C2C(C(=O)c3ccccc3)=NN(c3ccc(C)cc3)C2C1=O (centres undefined) | 3.0 | -8.2 | -1.5 | 7.6 | -15.7 | -1.1
SMILES | Y pestis TopoI | Mtb BioA inh | RecA intein inh | Mtb UGM inh | Rv3671c protease | FadD28 binding
Cc1ccc(-c2nnc(SCC#CCOC(=O)c3cccs3)o2)cc1 | 55.7* | . | 18.6 | 0.6 | -7.0 | -1.9
Cn1nc(-c2ccccc2)c2nc3ccccc3nc21 | -6.7 | -13.3 | -2.6 | 28.3* | 4.4 | -1.6
COc1cccc(NC(=O)N[C@H]2CC[C@H](CC(=O)N3CCCCC3)O[C@H]2CO)c1 | . | -0.1 | . | . | . | .
COc1cccc(C#Cc2cnc3c(c2)C(=O)N([C@H](C)CO)C[C@@H](C)[C@H](CN(C)C(=O)C2CCOCC2)O3)c1 | . | 3.3 | . | . | . | .
COc1ccc(CC(=O)O/N=C(\N)Cc2cccc3ccccc23)cc1 | 13.3 | . | 4.2 | -1.8 | -2.5 | -4.6
CCCCn1nnnc1SCC(=O)c1ccc(C)c(C)c1 | 52.1* | 0.3 | -0.7 | 0.7 | 2.5 | -4.9
O=C(O)c1ccc(N/N=C/c2cn(Cc3ccc(F)cc3)c3ccccc23)cc1 | -11.7 | 5.7 | 5.0 | 1.4 | 14.8 | 18.1*
CC(=O)Nc1ccc(S(=O)(=O)Nc2nc3ccccc3nc2Nc2ccc(C(=O)O)c(O)c2)cc1 | -4.6 | 1.1 | . | 3.1 | -5.9 | 25.5*
CSCCC(NS(=O)(=O)c1cccs1)C(=O)NCc1ccc(C)cc1 (centres undefined) | -9.4 | -1.3 | -0.8 | -3.1 | -34.2 | -2.3
COCC(=O)Nc1ccc2c(c1)C(=O)N(C)[C@H]1CC[C@H](CC(=O)OC)O[C@H]1CO2 | . | 32.7 | . | . | . | .
C[C@@H]1CN([C@@H](C)CO)C(=O)Cc2cc(NS(=O)(=O)c3ccc(F)cc3)ccc2O[C@H]1CN(C)CC1CC1 | . | -2.9 | . | . | . | .
Cc1cc(C)c(S(=O)(=O)ON2C(=O)c3ccccc3C2=O)cc1C | 4.4 | 0.3 | 59.7* | 3.0 | -2.8 | -0.2
COc1ccc(CNC(=O)CN(Cc2ccc(C)cc2)S(=O)(=O)c2ccc(Cl)cc2)cc1 | 51.5* | 0.1 | -2.3 | 0.6 | -20.3 | -3.3
O=C(CCCN1C(=O)S/C(=C\C=C\c2ccccc2)C1=O)Nc1ccc(C(=O)O)cc1 | 13.7 | -0.3 | 30.3* | 0.7 | -35.4 | .
CCC(=O)c1ccc(OC(=O)c2cccs2)cc1 | 6.6 | . | 31.9* | 1.5 | 0.4 | 1.1
COc1cc(N)c(Cc2nccc3cc(OC)c(OC)cc23)cc1OC | 1.5 | . | 45.7* | 4.0 | 10.7 | -2.5

Screens (PubChem BioAssay)
